CYP2C19 act: human CYP2C19 activators, primary screen, biochemical, luminescence; Cytochrome P450 2C19 (Homo sapiens), P33261; recombinant CYP2C19, luciferin-H EGE luminescence; hits give high values; 0 = fully inhibited enzyme, 1 = untreated enzyme; activation factor at 5 µM; 96,000 tested, under 10 active; AID 1025, 2008;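 active means activation factor of at least 2 at 5 µM in the primary screen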;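 further: 0 = wells with 2.5 mM tranylcypromine and 1 = vehicle-only wells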
hDAT+cocaine: changed hDAT dopamine uptake under cocaine IC80, either direction, primary screen, cocaine antagonist project, cell-based, LLC-PK1 hDAT, [14C]-dopamine uptake, MLSMR. 1.3% of 110,000 active. B-score at 10 µM. Sodium-dependent dopamine transporter (Homo sapiens), Q01959. LLC-PK1 hDAT cells, [14C]-dopamine uptake with cocaine IC80; actives deviate in either direction;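 active means Z score or B-score, a plate-position-corrected score, falls beyond the plate's 99.7% confidence bounds, in either direction; inactive means both scores lie inside the 99.7% bounds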;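 further: scored against the spread of the other compound wells on the same plate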
CYP2C9 act: human CYP2C9 activators, primary screen, biochemical, luminescence; 1.4% of 96,000 active; AID 1024, 2008; recombinant CYP2C9, luciferin-H conversion; hits give high values; factor 1 = untreated enzyme, 0 = blocked; activation factor at 5 µM;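 active means activation factor of 2 or more for CYP2C9 at a 5 µM dose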;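 further: 0 = sulfaphenazole-blocked wells and 1 = vehicle-only wells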
D1 allo mod: D1 CRE-luciferase signal change, two-sided – cell-based, HEK293 D1, dopamine EC30, D1 allosteric modulator project, primary screen | D(1A) dopamine receptor (Homo sapiens), P21728 | dopamine EC30 potentiation; actives deviate in either direction | B-score at 10 µM | 5.9% of 58,000 active | AID 641, 2007;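 active means luminescence count or its row- and column-corrected plate score outside the 99.7% band of the plate's sample wells, on either side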
Target sequence (P21728 whole entry, looked up): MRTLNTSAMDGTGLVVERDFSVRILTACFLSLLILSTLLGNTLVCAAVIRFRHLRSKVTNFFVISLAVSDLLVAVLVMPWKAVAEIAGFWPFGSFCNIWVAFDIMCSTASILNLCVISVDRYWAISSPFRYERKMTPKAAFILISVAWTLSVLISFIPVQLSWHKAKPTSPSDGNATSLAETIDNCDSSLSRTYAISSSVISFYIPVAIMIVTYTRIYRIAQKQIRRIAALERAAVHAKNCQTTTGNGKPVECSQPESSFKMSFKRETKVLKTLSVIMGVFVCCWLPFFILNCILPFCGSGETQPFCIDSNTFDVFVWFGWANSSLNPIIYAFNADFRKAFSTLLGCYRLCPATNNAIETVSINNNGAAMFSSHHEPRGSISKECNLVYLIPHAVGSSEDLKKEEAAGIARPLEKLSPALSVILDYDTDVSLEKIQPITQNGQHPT
CYP2C9 inhib: blockers of cytochrome P450 2C9 activity – biochemical, luminescence, ADME assay, primary screen; CYP2C9 Supersomes, luciferin-H conversion; inhibition, % at 5 µM; 20% of 96,000 active; AID 777, 2007;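 active means blocking of liver enzyme CYP2C9 beyond about 50% at 5 µM, limit read from the data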
CYP2C19 inhib: blockers of cytochrome P450 2C19 activity – biochemical, luminescence, ADME assay, primary screen. inhibition, % at 5 µM. 21% of 96,000 active. P33261. CYP2C19 Supersomes, luciferin-H EGE luminescence, 30 min. AID 778, 2007;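 active means CYP2C19 inhibition above a set limit at 5 µM in the primary screen, cut at about 50% in these data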;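 further: plate controls were negative control wells for no effect and 2.5 mM tranylcypromine positive control for full effect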
* = called active by the depositor; nt = not tested or not shown. A selection: hits, their analogues and other compounds. The true share with any hit is near 28%.

SMILES | CYP2C19 act | hDAT+cocaine | CYP2C9 act | D1 allo mod | CYP2C9 inhib | CYP2C19 inhib
COc1ccc(-n2c(Cc3cccn3C)nnc2SCC(=O)Nc2cccc(Cl)c2)cc1 | 0.8 | 0.786 | 0.1 | 0.00627 | 85.4* | 23.3
Cn1nc(-c2ccc(N3CCOCC3)c(NS(=O)(=O)c3ccccc3)c2)c2ccccc2c1=O | 0.5 | -1.33 | 0.8 | 1.96 | 16.1 | 53.0*
Cc1ccc(-c2cc(C(F)F)n3ncc(C(=O)N4CCN(c5cccc(C)c5C)CC4)c3n2)cc1 | 1 | 0.808 | 0.3 | nt | 68.4* | 0.3
O=C1N/C(=N\N=C\c2ccc3ncccc3c2)SC1Cc1ccc(SC(F)F)cc1 (stereo not given) | 1 | -0.678 | 0.5 | nt | 48.5 | -3.9
S=C(Nc1cccc(Cl)c1)Nc1ccccc1Oc1ccccc1 | 0.5 | -0.109 | 0.3 | nt | 65.9* | 48.7
Cc1cc(C)n2cc(CSc3ncccc3C(=O)O)nc2n1 | 1.2 | -0.146 | 1.1 | -0.512 | -14.4 | -17.3
COCCn1c(SCC(=O)NCc2ccco2)nnc1-c1c[nH]c2ccccc12 | 0.8 | 0.597 | 0.7 | nt | 31.2 | 24.5
O=[N+]([O-])c1ccc(N=Nc2ccc(O)cc2O)cc1 | 0.3 | -1.63 | 0.4 | nt | 57.4* | 69.4*
Cc1ccc(-c2nnc3n2CCCCC3)cc1 | 1.1 | -1.28 | 1.1 | nt | -11.2 | -10.5
COC(=O)C1=C(C)N(Cc2ccc(OC)cc2)C(=O)C1 | 0 | -0.116 | 0.7 | nt | 33.7 | 97.4*
CCCCCn1c(CN(C)Cc2ccccc2)nc2c1c(=O)n(C)c(=O)n2C | 0.2 | 0.948 | 0 | -1.46 | 99.7* | 82.1*
COc1ccc(OC)c(NC(=O)COC(=O)c2ccc(-n3cnnn3)cc2)c1 | 0.4 | 0.626 | 0.8 | 0.851 | 21.4 | 63.3*
COc1ccc(C(=O)N2CC=C(c3ccccc3)CC2)cc1S(=O)(=O)N1CCOCC1 | 0.1 | 0.519 | 0.2 | 0.278 | 81.0* | 86.5*
COc1cccc(C2NC(=O)c3sc(=S)n(-c4ccccc4)c3N2)c1 (stereo not given) | 0.4 | 0.0106 | 0.1 | nt | 88.1* | 56.9*
CCCCN(CC)CCCNC(=O)C1c2ccccc2C(=O)N(C)C1c1cn(C)c2ccccc12 (stereo not given) | 0.9 | 0.353 | 0.8 | nt | 24.1 | 9.3
O=S(=O)(Nc1ccc(F)cc1)N1CCCCCC1 | 0 | -0.0357 | 0.3 | 0.0204 | 67.0* | 98.8*
Cc1cc(-n2c(C)cc(C(=O)CSc3ccc4c(c3)OCCO4)c2C)no1 | 0.1 | 2.14 | 0.7 | 0.0927 | 31.2 | 89.1*
Cc1ccc(C)c(NC2=NC3(CCCCC3)N=C(N)N2)c1 | nt | 0.362 | nt | -5.99* | nt | nt
COc1cc(/C=C2/C(=N)N3C=CSC3=NC2=O)ccc1OCCCOc1cc(C)ccc1C | 0.8 | 0.202 | 0.7 | nt | 32.8 | 21.1
CC(C(=O)NC1CCCC1)N(C(=O)c1ccc(-c2ccccc2)[nH]1)c1ccccc1F (stereo not given) | 0.3 | 0.909 | 0.4 | nt | 61.2* | 69.5*
CN1C(=O)CC(N2CCN(Cc3ccc(Cl)cc3)CC2)C1=O (stereo not given) | 0.8 | 0.424 | 0.9 | nt | 6.6 | 23.4
Cc1cccc(OCc2nnc(SCC(=O)N3CCc4ccccc43)n2C)c1 | 0.8 | 0.95 | 0.8 | -0.991 | 19.8 | 16.8
CCCC1CCc2c(sc(NC(=O)OCC)c2C#N)C1 (stereo not given) | nt | 0.503 | nt | nt | nt | nt
COCCN(CCOC)c1ncc(Cl)c(C(=O)c2c(C)cc3ccccn23)n1 | 0.1 | 0.28 | 1.6 | 0.811 | -58.9 | 90.4*
COc1cc2[nH]c(=O)n(CCCCCC(=O)NCCCN3CCC(C)CC3)c(=O)c2cc1OC | nt | -1.04 | nt | nt | nt | nt
SMILES | CYP2C19 act | hDAT+cocaine | CYP2C9 act | D1 allo mod | CYP2C9 inhib | CYP2C19 inhib
COc1ccc(O)c(-c2c(-c3ccc(Cl)cc3)n[nH]c2C)c1 | 0 | 3.72* | 0.3 | -0.587 | 72.0* | 99.0*
CN(CC(=O)Nc1cccnc1)S(=O)(=O)c1ccccc1 | 0.9 | 1.22 | 0.8 | nt | 19.4 | 14.4
CCn1c(-c2ccccc2Cl)nn(CC(=O)Nc2ccccc2OC)c1=S | 0.1 | -0.0161 | 1.3 | nt | -31.4 | 90.6*
CCc1ccc(C(=O)N2CCCC2)s1 | 0.6 | 0.0371 | 1.1 | 0.251 | -11.0 | 42.1
O=C(COc1ccccc1Cl)NC(=S)N1CCc2ccccc21 | 0.9 | 0.281 | 1.1 | nt | -9.5 | 6.5
O=C1C(c2ccc(F)cc2)N(CC2COc3ccccc3O2)C(=O)CN1C1CCCCC1 (stereo not given) | 1 | -1.55 | 0.7 | nt | 28.3 | -2.2

Bioassay records as filed in PubChem.
